The record followed here is PubChem BioAssay (Tox21).

Structures are written as SMILES. Values joined by “and” are separate entries in the source; they are usually repeats but may differ in a detail not shown here. Equal values may be shown once. Inconclusive results are not listed. Active and inactive are the calls of the source. Unless noted, calls come from the whole dose curve; as a rule, active = well fitted curve in the direction sought with a large enough effect in the repeat runs; inconclusive = weak or mixed curves; inactive = no such curve, though single readings can be large; an effect the other way counts as inactive or inconclusive.

Test [1] in a line: qHTS assay to identify small molecule antagonists of the thyroid receptor (TR) signaling pathway - cell viability counter screen (AID 743064). Note: nearly all actives have a fitted effect of over 50% in size. Note: potency is the fitted concentration of half-maximal effect. The settings on record: GH3.TRE-Luc viability, CellTiter-Fluor, 24 h; series mostly up to 70.3 µM. The procedure, abridged: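 GH3.TRE-Luc rat pituitary cells dosed after 4 hr plating, co-stimulated with T3 at 1 nM final, incubated 23.5 h at 37 C. Viability measured in the same wells by CellTiter-Fluor fluorescence after 30 min further at 37 C.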
In general terms: qHTS replaces the single test concentration by a dilution series.

The nature of test [2]: qHTS assay to identify small molecule antagonists of the estrogen receptor alpha (ER-alpha) signaling pathway - cell viability counter screen (AID 743074; calls by dose curve; note: nearly all actives have a fitted effect of over 45% in size). Conditions: ERalpha-bla HEK293 viability, CellTiter-Glo luminescence, 18 h; series mostly up to 69.4 µM.
Test [3] is described as follows: qHTS assay to identify small molecule antagonists of the estrogen receptor alpha (ER-alpha) signaling pathway using the BG1 cell line - cell viability counter screen (AID 743081).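 Note: compound given together with 17beta-estradiol as the ER stimulus; nearly all actives have a fitted effect of over 45% in size.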 Note: potency is the fitted concentration of half-maximal effect. Conditions: BG1Luc4E2 viability, CellTiter-Fluor, 22 h; series mostly up to 70.3 µM.
Another test deals with Aromatase (Homo sapiens) (UniProt P11511). In words: qHTS assay to identify aromatase inhibitors (AID 743083). Note: nearly all actives have a fitted effect of over 55% in size. Note: potency is the fitted concentration of half-maximal effect. Conditions: MCF-7 aro ERE, testosterone-driven ERE luciferase, 24 h; series mostly up to 70.3 µM.
For test [4], the target named is Estrogen receptor (Homo sapiens) (UniProt P03372). In words: qHTS assay to identify small molecule antagonists of the estrogen receptor alpha (ER-alpha) signaling pathway (AID 743069; active = well fitted curve in the direction sought with a large enough effect in the signal ratio in the repeat runs, not every such curve was filed as active; the % refers to the signal ratio). Conditions: HEK293 ER-alpha-UAS-bla, beta-lactamase ratio, antagonist mode; series mostly up to 69.4 µM. The procedure, abridged:
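Fluorescence intensity from a beta-lactamase FRET substrate served as the read-out. Cells: HEK293 with stably integrated ER-alpha-UAS-bla reporter. Agonist 17beta-estradiol was co-added with compounds; incubation 18 hr at 37C, substrate 2 hr at room temperature.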

Test [5] shares this target. In words: qHTS assay to identify small molecule agonists of the estrogen receptor alpha (ER-alpha) signaling pathway (AID 743075; calls by dose curve; note: potency is the fitted concentration of half-maximal effect). The settings on record: HEK293 ER-alpha-UAS-bla, beta-lactamase FRET ratio, 18 h; series mostly up to 70.1 µM.
The target is the same in test [6]. In words: qHTS assay to identify small molecule agonists of the estrogen receptor alpha (ER-alpha) signaling pathway using the BG1 cell line (AID 743079). Note: nearly all actives have a fitted effect of over 20% in size. Note: potency is the fitted concentration of half-maximal effect. Conditions: BG1Luc4E2 cells, ERE-luciferase agonist, 22 h; activation: at 70.3 µM (top of the series).
Test [7] can be described thus: qHTS assay to identify small molecule antagonists of the estrogen receptor alpha (ER-alpha) signaling pathway using the BG1 cell line (AID 743080; calls by dose curve;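 note: BG1 cells stimulated with 17beta-estradiol alongside compound; nearly all actives have a fitted effect of over 25% in size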). Conditions: BG1Luc4E2 ERE-luciferase antagonist mode, luminescence; activity change, negative = inhibition: at 70.3 µM (top of the series). The procedure, abridged:
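BG1Luc4E2, endogenous ER-alpha, 4xERE-luc; 5 d charcoal-stripped FBS, phenol red free; 24 h plating; cpd + 17beta-estradiol 21.5 h, 37 C/5% CO2; CellTiter-Fluor viability 30 min, then ONE-Glo luciferase 30 min RT.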

The subject of test [8] is thyroid hormone receptor (rat, GH3 cells). In words: qHTS assay to identify small molecule agonists of the thyroid receptor (TR) signaling pathway (AID 743066; calls by dose curve). Conditions: GH3.TRE-Luc cells, TR agonist luciferase, 24 h; series mostly up to 83.9 µM.
A short description of test [9]: qHTS assay to identify small molecule antagonists of the thyroid receptor (TR) signaling pathway (AID 743065). Note: nearly all actives have a fitted effect of over 55% in size. Note: potency is the fitted concentration of half-maximal effect. Conditions: GH3.TRE-Luc, T3-stimulated luciferase inhibition, 23.5 h; series mostly up to 70.3 µM. A digest of the protocol:
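Antagonism measured as loss of luciferase signal in GH3 cells stably carrying a TRE-luciferase reporter, co-treated with compound and T3 (1 nM final) for 23.5 h at 37 C. Viability was read in the same well by CellTiter-Fluor.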
% is set by controls: 0 for no effect and ±100 for the full control effect.

Chain of Estrogen receptor (Homo sapiens) (P03372 whole entry, looked up): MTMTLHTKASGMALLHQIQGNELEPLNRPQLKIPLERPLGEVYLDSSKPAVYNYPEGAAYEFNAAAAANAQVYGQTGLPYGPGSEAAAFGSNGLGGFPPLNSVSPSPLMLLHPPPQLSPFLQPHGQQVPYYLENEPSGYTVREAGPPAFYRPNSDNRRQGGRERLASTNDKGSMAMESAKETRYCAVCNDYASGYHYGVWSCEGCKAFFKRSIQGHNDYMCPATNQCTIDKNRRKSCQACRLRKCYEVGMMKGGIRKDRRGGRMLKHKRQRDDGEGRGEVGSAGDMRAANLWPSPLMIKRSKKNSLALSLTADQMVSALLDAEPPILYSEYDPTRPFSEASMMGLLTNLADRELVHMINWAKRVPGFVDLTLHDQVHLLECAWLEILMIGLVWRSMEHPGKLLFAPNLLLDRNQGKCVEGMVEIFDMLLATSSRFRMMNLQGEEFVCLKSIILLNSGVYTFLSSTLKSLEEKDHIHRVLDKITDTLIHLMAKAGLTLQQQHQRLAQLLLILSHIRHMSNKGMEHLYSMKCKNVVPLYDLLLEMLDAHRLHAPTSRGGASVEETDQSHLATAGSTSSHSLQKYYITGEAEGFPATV
Chain of Aromatase (Homo sapiens) (P11511 whole entry, looked up): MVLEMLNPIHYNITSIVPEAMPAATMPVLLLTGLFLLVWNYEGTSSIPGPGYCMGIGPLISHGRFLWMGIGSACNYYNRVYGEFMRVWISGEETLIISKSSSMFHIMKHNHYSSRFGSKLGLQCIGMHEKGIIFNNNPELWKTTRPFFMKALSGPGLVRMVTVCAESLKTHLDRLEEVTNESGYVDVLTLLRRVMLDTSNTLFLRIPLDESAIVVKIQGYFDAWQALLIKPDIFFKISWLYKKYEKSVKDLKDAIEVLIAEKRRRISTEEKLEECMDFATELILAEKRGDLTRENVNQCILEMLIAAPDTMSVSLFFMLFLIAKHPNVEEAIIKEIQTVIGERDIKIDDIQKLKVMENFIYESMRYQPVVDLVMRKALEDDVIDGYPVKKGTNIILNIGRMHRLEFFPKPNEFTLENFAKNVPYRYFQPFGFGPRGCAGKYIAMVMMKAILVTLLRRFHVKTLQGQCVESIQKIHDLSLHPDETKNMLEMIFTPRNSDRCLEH

As for `C=C(C)C(=O)OCCC[Si](Cl)(Cl)Cl`, the Potency entry (in test [1]; in test [2]; in test [3]; in the test with Aromatase (Homo sapiens)) was “inactive” in each case.

For the compound `CCOC(=O)COc1ccc(C)cc1`, the Potency entry in test [1], in test [4], in test [2], in test [5], in [6] and in [7] was “inactive” in each case. For the same compound, the Potency result (in test [3]; with Aromatase (Homo sapiens)) was “inactive” throughout.

As for `Clc1ccc(C(Cn2ccnc2)OCc2ccsc2Cl)c(Cl)c1` (stereo not given), the Potency was 13.3 µM (active) in test [1] and 5.31 µM (active) with Aromatase (Homo sapiens). In addition, the Potency entry in test [7] and in test [3] was “inactive” throughout.

Take `[O]=[Zr]`: the Potency entry (in test [1]; in test [8]; in [2]; in test [3]; in the test with Aromatase (Homo sapiens)) was “inactive” throughout.

Consider `C=CC(C)(CCC=C(C)C)OC(=O)/C=C/c1ccccc1` (stereo not given), for which the Potency result in test [1], in test [4], in test [2], in [5], in [7] and in test [3] was “inactive” in each case. Also, the Potency entry with Aromatase (Homo sapiens) was “inactive”. Also, the Potency in [6] was 61.1 µM (active).

Take `CCC(C)(C)c1cc(O)c(C(C)(C)CC)cc1O`: the Potency result in [1], in test [8], in [5], in test [6] and in [3] was “inactive” throughout. Moreover, the activity change, negative = inhibition in test [7] is 6.54% (active). Besides, the Potency in the test with Aromatase (Homo sapiens) was 24.3 µM (active).

As for `O=C1OC(=O)c2cccc3cccc1c23`, the Potency entry in test [1], in [8], in [4], in test [2], in test [5] and in [6] was “inactive” in each case. Further, the Potency entry (in test [7]; in test [3]; with Aromatase (Homo sapiens)) was “inactive” throughout.

For `CN(C)CCCN1c2ccccc2Sc2ccc(C(F)(F)F)cc21`, the Potency in test [1] was 9.44 µM (active); in [9], 10.6 µM (active). For the same compound, the Potency result (in test [5]; in [7]; in test [3]; with Aromatase (Homo sapiens)) was “inactive” in each case.

Consider `S=P(N1CC1)(N1CC1)N1CC1`, for which the Potency entry in [1], in test [8], in [4], in test [2], in [5] and in test [6] was “inactive” in each case. Also, the Potency result (in test [7]; in test [3]; with Aromatase (Homo sapiens)) was “inactive” each time.

Regarding `Cc1cccc(C)c1NC(=O)CN1CCN(CCCC(c2ccc(F)cc2)c2ccc(F)cc2)CC1`, the Potency entry (in [2]; in test [3]; in the test with Aromatase (Homo sapiens)) was “inactive” in each case.

Consider `CCN(CC)c1ccc(N)cc1`, for which the Potency was 70.5 µM (active) in test [3] and 28.1 µM (active) with Aromatase (Homo sapiens).

In the case of `O=C(c1ccccc1)c1cc(Cl)ccc1O`, the Potency result in [9], in test [8], in [2], in test [7] and in test [3] was “inactive” throughout. For the same compound, the Potency in test [5] is 58.5 µM [activator] (active). For the same compound, in test [6], the activation is 22.1% (active).

With `S=C(SSSSSSC(=S)N1CCCCC1)N1CCCCC1`, the Potency entry in test [8], in [4], in test [5], in [6] and in test [3] was “inactive” throughout. The Potency with Aromatase (Homo sapiens) was 0.268 µM (active).

As for `Brc1ccccc1-c1ccccc1`, the Potency entry in test [8] was “inactive”.

As for `COc1cc(C(C)C)c2c(c1)S(=O)(=O)N(COc1cc(=O)n3cccc(OCCN4CCCCC4)c3n1)C2=O`, in [9], the Potency is 13 µM (active). For the same compound, the Potency entry in [8], in test [2], in [5], in test [6], in test [7] and in test [3] was “inactive” throughout.

`Nc1ccc2cc3ccc(N)cc3nc2c1`: the Potency was 5.31 µM (active) and 3.06 µM (active) in test [9]; 16.8 µM (active) and 6.11 µM (active) in the test with Aromatase (Homo sapiens). Further, the Potency result in [8] and in [2] was “inactive” in each case.

In the case of `CCO[Si](CCCSSSSCCC[Si](OCC)(OCC)OCC)(OCC)OCC`, the Potency result in test [8], in test [4], in test [5], in [6], in [7] and in test [3] was “inactive” throughout. In the test with Aromatase (Homo sapiens), the Potency result is “inactive”.

Regarding `CCCN(CCc1cccs1)[C@H]1CCc2c(O)cccc2C1`, the Potency entry in [8], in [4], in [2], in test [5], in test [6] and in test [7] was “inactive” in each case. Moreover, in [3], the Potency entry is “inactive”. Further, the Potency with Aromatase (Homo sapiens) was 26.6 µM (active).

In the case of `Cc1occc1SSc1ccoc1C`, the Potency in test [9] was 68.6 µM (active); in the test with Aromatase (Homo sapiens) it was 30.6 µM (active). Further, the Potency result in [8], in test [2] and in test [3] was “inactive” throughout.
